Calls of active or inactive are those of the source.

Experiment [1] in a line: binders of probe aFSTL3 on microarray, primary screen, stem cell growth factor project, biochemical, small-molecule microarray, fluorescence 635/667 (AID 1064).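 Note: measures binding of the biotinylated anti-FSTL3 antibody to printed compounds.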 The conditions noted are these: higher = more signal.
Experiment [2] is described as follows: binders from COS7 lysate, DM2A8 probe, primary screen, torsin A project, cell lysate, small-molecule microarray, fluorescence 635/667 (AID 1065). The conditions noted are these: higher = more signal, COS7 lysate expressing mutant human TOR1A.
The nature of experiment [3]: binders of probe aFGF2 on microarray, primary screen, stem cell growth factor project, biochemical, small-molecule microarray, fluorescence 635/667 (AID 1067).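 Note: measures binding of biotinylated aFGF2 protein to printed compounds on slides; z-score merges feature fluorescence and signal-to-noise across triplicate slides.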 The settings on record: higher = more signal.
Experiment [4] is described as follows: binders of probe aFGF10 on microarray, primary screen, stem cell growth factor project, biochemical, small-molecule microarray, fluorescence 635/667 (AID 1071).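 Note: score merges 667 nm spot intensity and signal to noise from triplicate slides.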 The conditions noted are these: higher = more signal.
Experiment [5] has as its target Neurogenic locus notch homolog protein 2 (Homo sapiens) (UniProt Q04721). The experiment in a line: Notch2 binders on small-molecule microarrays, primary screen, biochemical, small-molecule microarray, 635 nm fluorescence, stem cell growth factors (AID 1073). The conditions noted are these: Notch2 binding, higher = more signal.
In experiment [6] the target is Pro-neuregulin-1, membrane-bound isoform (Homo sapiens) (UniProt Q02297). Kind of experiment: NRG1 binders on small-molecule microarrays, primary screen, psychiatric disease protein project, biochemical, small-molecule microarray, fluorescence 635/667 (AID 1075).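 Note: score combines 667 nm spot fluorescence with signal to noise.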 The conditions noted are these: NRG1 binding, 635 nm fluorescence, higher = more signal.
Pro-neuregulin-1, membrane-bound isoform (Homo sapiens), sequence (Q02297 whole entry, looked up, the tested form may be a part, canonical isoform): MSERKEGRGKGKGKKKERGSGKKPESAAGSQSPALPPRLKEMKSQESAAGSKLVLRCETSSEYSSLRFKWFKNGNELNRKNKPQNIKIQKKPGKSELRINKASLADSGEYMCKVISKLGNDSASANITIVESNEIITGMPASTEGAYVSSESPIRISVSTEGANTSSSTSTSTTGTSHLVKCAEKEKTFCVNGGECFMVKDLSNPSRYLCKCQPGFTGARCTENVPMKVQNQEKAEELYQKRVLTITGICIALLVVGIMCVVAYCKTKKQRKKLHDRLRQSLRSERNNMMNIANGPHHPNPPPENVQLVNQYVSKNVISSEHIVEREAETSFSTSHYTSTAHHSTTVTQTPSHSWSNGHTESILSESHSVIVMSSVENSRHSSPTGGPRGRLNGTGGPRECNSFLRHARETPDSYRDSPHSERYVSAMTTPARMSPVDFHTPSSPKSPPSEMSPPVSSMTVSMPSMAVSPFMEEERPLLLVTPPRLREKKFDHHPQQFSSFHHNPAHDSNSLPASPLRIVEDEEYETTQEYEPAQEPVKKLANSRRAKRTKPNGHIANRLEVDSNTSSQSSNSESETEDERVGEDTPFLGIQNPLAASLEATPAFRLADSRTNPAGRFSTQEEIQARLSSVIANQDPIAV
The test system of experiment [7] is Neuregulin-1 EGF-like domain. Kind of experiment: binders of neuregulin-1 EGF-like domain, primary screen, biochemical, small-molecule microarray, 635 nm fluorescence (AID 1081).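 Note: binding of the protein to compounds printed on small-molecule microarray slides.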 The settings on record: small-molecule microarray binding, higher = more signal.
Experiment [8] in a line: FRG1 promoter luciferase signal modulators, primary screen, FRG1 inhibition for FSHD, cell-based, C2C12 myotubes, firefly/Renilla luciferase, luminescence (AID 1084). The conditions noted are these: higher = more signal, called active from +8 up or from −8 down.
Experiment [9] can be described thus: binders of probe aFST on microarray, primary screen, stem cell growth factor project, biochemical, small-molecule microarray, fluorescence 635/667 (AID 1086).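 Note: score merges 667 nm fluorescence with signal-to-noise of each printed compound spot.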 The settings on record: higher = more signal.
Experiment [10] is described as follows: binders of probe aHhip on microarray, primary screen, stem cell growth factor project, biochemical, small-molecule microarray, fluorescence 635/667 (AID 1087).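 Note: score merges spot fluorescence at 667nm with spot signal to noise ratio.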 The settings on record: higher = more signal.
Experiment [11] deals with PRMT1 (protein arginine N-methyltransferase 1). The experiment in a line: PRMT1 binders on small-molecule microarrays, primary screen, biochemical, small-molecule microarray, 635 nm fluorescence (AID 1088).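 Note: binding of Prmt1 protein to compounds spotted on small-molecule microarray slides.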 The conditions noted are these: small-molecule microarray binding, higher = more signal.
Experiment [12] can be described thus: yeast growth modulation, basal conditions, primary screen, YJM789 clinical isolate, OD600, 24 h (AID 1089).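 Note: growth of clinical yeast isolate S. cerevisiae YJM 789 seeded 1000 cells per well; test concentration not given here.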 The conditions noted are these: S. cerevisiae YJM789 growth, higher = more signal, called active from +8 up or from −8 down.
Experiment [13] is described as follows: fission yeast growth modulation, primary screen, strain 972, OD600, 24 h, no modulator (AID 1090).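 Note: basal condition with compound alone and no growth modifier present; test concentration not given here.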 The conditions noted are these: S. pombe 972 growth, higher = more signal, called active from +8 up or from −8 down.
The nature of experiment [14]: S. cerevisiae growth modulation with rapamycin, primary screen, strain BY4716, OD600, 96 h (AID 1091). Note: test concentration not given here. The settings on record: higher = more signal, called active from +8 up or from −8 down.
Experiment [15] concerns the target Torsin-1A-interacting protein 2 (Homo sapiens) (UniProt Q8NFQ8). The experiment in a line: LULL1 binders on small-molecule microarray, primary screen, cell lysate, human LULL1 lysate, 635/667 nm fluorescence (AID 1092).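 Note: score merges per-feature 667 nm fluorescence with signal-to-noise.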 The settings on record: hLULL1 lysate binding, 635 nm fluorescence, higher = more signal.
Experiment [16] is described as follows: E. coli growth modulation, two-sided OD650, primary screen, E. coli filamentation project, strain DRC41, 24 h (AID 1093).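 Note: MC1000 strain lacking acrAB efflux and sulA so SOS filamentation is blocked; test concentration not given here.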 The settings on record: OD650, 24 h, higher = more signal, called active from +8 up or from −8 down.
A short description of experiment [17]: small-molecule microarray binders of probe aLefty2, primary screen, biochemical, biotinylated probe, 635/667 nm fluorescence (AID 1094).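 Note: score merges spot fluorescence near 667 nm with spot signal-to-noise ratio.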 The conditions noted are these: higher = more signal.
Experiment [18] deals with Noggin (protein binding on small-molecule microarray). The experiment in a line: Noggin binders on small-molecule microarray, primary screen, biochemical, 635/667 nm fluorescence (AID 1095).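 Note: score merges 667 nm feature fluorescence with signal to noise over triplicate slides.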 The settings on record: 635 nm fluorescence, higher = more signal.
The target in experiment [19] is Neurogenic locus notch homolog protein 3 (Homo sapiens) (UniProt Q9UM47). The experiment in a line: NOTCH3 binders on small-molecule microarray, primary screen, biochemical, 635/667 nm fluorescence (AID 1096). The conditions noted are these: NOTCH3 binding, 635 nm fluorescence, higher = more signal.
Experiment [20] in a line: small-molecule microarray binders of probe aEGFR, primary screen, biochemical, biotinylated probe, 635/667 nm fluorescence (AID 1097).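 Note: probe is a biotinylated anti-EGFR antibody binding compounds printed on slides; score combines fluorescence near 667 nm and signal to noise of each spot.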 The settings on record: higher = more signal.

Neurogenic locus notch homolog protein 2 (Homo sapiens), sequence (Q04721 whole entry, looked up, canonical isoform): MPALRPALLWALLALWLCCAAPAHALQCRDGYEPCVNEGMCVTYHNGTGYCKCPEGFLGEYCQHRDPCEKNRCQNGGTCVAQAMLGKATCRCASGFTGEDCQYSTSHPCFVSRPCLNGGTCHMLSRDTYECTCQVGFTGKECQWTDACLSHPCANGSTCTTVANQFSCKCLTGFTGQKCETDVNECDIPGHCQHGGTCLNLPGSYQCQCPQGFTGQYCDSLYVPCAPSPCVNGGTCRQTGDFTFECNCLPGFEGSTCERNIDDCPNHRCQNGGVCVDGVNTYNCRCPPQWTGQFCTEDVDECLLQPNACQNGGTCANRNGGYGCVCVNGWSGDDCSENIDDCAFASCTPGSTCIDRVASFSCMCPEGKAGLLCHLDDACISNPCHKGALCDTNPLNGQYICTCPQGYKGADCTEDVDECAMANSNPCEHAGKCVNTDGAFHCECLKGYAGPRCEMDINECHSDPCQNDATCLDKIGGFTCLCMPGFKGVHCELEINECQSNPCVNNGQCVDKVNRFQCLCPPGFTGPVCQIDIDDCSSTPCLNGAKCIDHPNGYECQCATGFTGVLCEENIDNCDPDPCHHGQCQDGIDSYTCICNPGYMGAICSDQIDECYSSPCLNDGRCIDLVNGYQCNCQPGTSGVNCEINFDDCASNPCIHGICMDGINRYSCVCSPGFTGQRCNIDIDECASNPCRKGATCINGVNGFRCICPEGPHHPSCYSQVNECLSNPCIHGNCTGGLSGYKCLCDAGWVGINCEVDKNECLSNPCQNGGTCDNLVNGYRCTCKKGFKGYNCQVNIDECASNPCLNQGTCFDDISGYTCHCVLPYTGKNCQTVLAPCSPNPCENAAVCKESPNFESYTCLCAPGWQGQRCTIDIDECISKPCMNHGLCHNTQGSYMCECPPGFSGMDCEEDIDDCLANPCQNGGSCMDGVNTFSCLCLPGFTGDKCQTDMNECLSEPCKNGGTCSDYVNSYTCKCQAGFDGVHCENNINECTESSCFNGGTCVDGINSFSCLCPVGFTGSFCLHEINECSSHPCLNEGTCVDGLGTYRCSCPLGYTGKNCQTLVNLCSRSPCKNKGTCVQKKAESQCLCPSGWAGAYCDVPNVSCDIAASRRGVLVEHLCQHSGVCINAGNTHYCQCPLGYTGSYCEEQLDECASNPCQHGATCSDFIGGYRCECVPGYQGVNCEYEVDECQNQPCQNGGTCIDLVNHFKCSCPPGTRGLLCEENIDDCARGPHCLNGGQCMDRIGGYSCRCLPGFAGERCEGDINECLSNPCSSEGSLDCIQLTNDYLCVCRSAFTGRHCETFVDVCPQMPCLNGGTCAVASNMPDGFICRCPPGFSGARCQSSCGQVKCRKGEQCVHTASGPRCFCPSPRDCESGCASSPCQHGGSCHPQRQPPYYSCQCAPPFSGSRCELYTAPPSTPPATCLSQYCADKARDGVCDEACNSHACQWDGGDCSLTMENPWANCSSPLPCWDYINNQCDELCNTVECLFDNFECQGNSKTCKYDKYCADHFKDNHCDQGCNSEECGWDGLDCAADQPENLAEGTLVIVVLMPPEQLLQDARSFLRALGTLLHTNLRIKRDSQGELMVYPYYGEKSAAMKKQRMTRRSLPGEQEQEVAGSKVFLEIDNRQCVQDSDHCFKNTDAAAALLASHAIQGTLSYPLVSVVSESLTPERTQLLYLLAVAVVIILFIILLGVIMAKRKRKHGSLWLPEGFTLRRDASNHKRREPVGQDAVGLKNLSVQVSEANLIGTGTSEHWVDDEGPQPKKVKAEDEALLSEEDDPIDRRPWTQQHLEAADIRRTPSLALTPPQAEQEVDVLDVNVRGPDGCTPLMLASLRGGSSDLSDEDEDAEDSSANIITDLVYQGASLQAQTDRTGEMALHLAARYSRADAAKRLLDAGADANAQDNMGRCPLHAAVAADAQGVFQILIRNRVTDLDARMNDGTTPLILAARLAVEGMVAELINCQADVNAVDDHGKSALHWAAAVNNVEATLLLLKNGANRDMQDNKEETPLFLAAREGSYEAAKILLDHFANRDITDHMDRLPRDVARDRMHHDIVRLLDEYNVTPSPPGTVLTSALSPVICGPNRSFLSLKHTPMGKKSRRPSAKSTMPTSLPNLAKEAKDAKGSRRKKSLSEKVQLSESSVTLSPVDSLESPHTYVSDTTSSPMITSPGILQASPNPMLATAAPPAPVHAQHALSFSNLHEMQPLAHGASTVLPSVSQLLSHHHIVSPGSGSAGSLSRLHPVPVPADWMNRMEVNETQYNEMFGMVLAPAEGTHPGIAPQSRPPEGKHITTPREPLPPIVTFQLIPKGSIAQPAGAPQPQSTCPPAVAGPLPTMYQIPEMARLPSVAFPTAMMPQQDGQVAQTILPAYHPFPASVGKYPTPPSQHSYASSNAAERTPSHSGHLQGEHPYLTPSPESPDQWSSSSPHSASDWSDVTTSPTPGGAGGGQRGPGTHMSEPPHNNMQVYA
Torsin-1A-interacting protein 2 (Homo sapiens), sequence (Q8NFQ8 whole entry, looked up): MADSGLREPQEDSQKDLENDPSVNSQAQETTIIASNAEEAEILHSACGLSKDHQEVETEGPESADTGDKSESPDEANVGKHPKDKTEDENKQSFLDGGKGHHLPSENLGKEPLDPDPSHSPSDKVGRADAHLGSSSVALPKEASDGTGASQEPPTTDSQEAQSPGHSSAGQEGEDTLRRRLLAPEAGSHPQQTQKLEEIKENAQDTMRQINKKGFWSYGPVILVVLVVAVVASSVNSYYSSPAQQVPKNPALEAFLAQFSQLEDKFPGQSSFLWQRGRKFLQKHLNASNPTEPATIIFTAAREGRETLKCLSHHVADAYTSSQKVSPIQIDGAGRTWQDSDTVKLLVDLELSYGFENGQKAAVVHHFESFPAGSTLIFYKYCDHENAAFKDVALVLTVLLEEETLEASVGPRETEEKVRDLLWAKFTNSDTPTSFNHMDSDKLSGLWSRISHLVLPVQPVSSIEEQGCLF

As for `CC(C)NC(=O)[C@@]1(c2ccc([N+](=O)[O-])cc2)CC(=O)N(CC23CC4CC(CC(C4)C2)C3)[C@@H]1c1ccc(CO)cc1`, the composite z-score in experiment [1] came out at 1.43; in [2], 0.522; in experiment [3], 0.516; in experiment [4], 1.02; in [5] it was 1.42; in experiment [6], 1.9. In addition, the composite z-score in experiment [7] was 1.18; in experiment [9], 1.86; in experiment [10], 1.11; in experiment [11] it was 1.54; in [15], 3.03; in experiment [17] it was 0.707. The composite z-score was determined as 1.57 in experiment [18], 1.02 in experiment [19] and 0.837 in experiment [20]. Besides, the z-score was -3.57 (inactive) in experiment [8]; -0.383 (inactive) in [12]; -0.822 (inactive) in [13]; 0.937 (inactive) in experiment [14]; 0.267 (inactive) in [16].

For `C=C(COC)C(=O)CC[C@@H](OC(C)=O)c1ccccc1OCCO`, the composite z-score in experiment [1] was -0.215; in experiment [2] it was -0.0765; in experiment [3], -0.102; in experiment [4], 1.39; in experiment [5], -0.54; in experiment [6], 0.695. Besides, the composite z-score is 0.326 in experiment [7]; 0.406 in experiment [9]; -0.0994 in [10]; 1.34 in [11]; 1.76 in experiment [15]; -0.117 in experiment [17]. Besides, the composite z-score is 1.11 in experiment [18], 0.784 in experiment [19] and -0.0382 in [20]. In addition, the z-score is 0.151 (inactive) in [8]; -1.89 (inactive) in [12]; -3.27 (inactive) in [13]; -1.51 (inactive) in experiment [14]; 0.732 (inactive) in [16].

Take `CC(C)NC(=O)[C@@H]1c2ccccc2C(=O)N(Cc2ccc(OC(F)(F)F)cc2)[C@H]1c1ccc(CO)cc1`: the composite z-score is 0.33 in experiment [1]; -0.0722 in experiment [2]; 0.242 in experiment [3]; 0.625 in [4]; 1.05 in experiment [5]; 0.765 in experiment [6]. Besides, the composite z-score stood at 1 in experiment [7]; 1.35 in experiment [9]; 2.21 in experiment [10]; 1.54 in experiment [11]; 2.67 in [15]; 0.734 in experiment [17]. Moreover, the composite z-score in [18] is 0.756; in experiment [19] it was 1.11; in experiment [20], 0.587. In addition, the z-score in experiment [8] was -1.05 (inactive); in [12] it was 0.0263 (inactive); in experiment [13], -1.24 (inactive); in experiment [14], -1.51 (inactive); in [16] it was -1.48 (inactive).

As to `O=C(O)[C@H](Cc1ccccc1)n1cc(C2(O)CCCCC2)nn1`, the composite z-score in experiment [1] is -0.44; in experiment [2], 0.444; in [3], -0.103; in experiment [4], 0.262; in experiment [5] it was -0.0666; in [6], 0.0741. Besides, the composite z-score in [7] was 0.993; in [9] it was 0.163; in experiment [10], -0.0645; in experiment [11], 0.499; in experiment [15], 1.71; in experiment [17], -0.137. In addition, the composite z-score was 0.392 in experiment [18], 0.541 in [19] and -0.0211 in [20]. Moreover, the z-score is 1.64 (inactive) in [8]; -0.418 (inactive) in [12]; 0.255 (inactive) in experiment [13]; -0.444 (inactive) in [14]; -1.15 (inactive) in [16].

For `C=CCC(OC(C)=O)[C@@H]1[C@@H](N(Cc2ccc(-c3cccc(C(F)(F)F)c3)o2)C(=O)Cc2ccc(F)cc2)c2cc(OCCCO)ccc2N1C(=O)Cc1ccc2ccccc2c1` (stereo not given in full), the composite z-score in experiment [1] is 0.136; in [2], -0.648; in experiment [3], -0.129; in experiment [4], 0.53; in [5], -0.349; in [6], -0.257. For the same compound, the composite z-score in [7] was -0.285; in experiment [9] it was -0.106; in [10] it was -0.212; in experiment [11] it was -0.783; in experiment [15], -0.199; in experiment [17], -0.118. Further, the results for the composite z-score in experiment [18], in experiment [19] and in experiment [20] were -0.244, -0.855 and -0.125, respectively. In addition, the z-score in experiment [8] is 0.116 (inactive); in [12] it was -0.554 (inactive); in experiment [13], 0.181 (inactive); in [14], -0.669 (inactive); in experiment [16] it was -1.01 (inactive).

`CCCCCC1=C2CNC(CC(C)C)(C(=O)OC)C=C2C(C)C1=O` (stereo not given): the composite z-score in experiment [1] is 1.08; in [2], -0.176; in experiment [3] it was 0.185; in experiment [4], 0.0051; in experiment [5], 0.122; in experiment [6], 1.01. In addition, the composite z-score in experiment [7] came out at 0.568; in experiment [9] it was 0.404; in experiment [10], 3.31; in [11], 1.51; in experiment [15], 2.87; in [17], 0.0887. Further, the composite z-score in [18] was -0.272; in experiment [19], 0.225; in [20] it was -0.126. For the same compound, the z-score in experiment [8] was 0.51 (inactive); in experiment [12], 0.298 (inactive); in [13] it was 0.421 (inactive); in [14], 0.22 (inactive); in experiment [16], -0.415 (inactive).

As for `O=C1N(CCS(=O)(=O)c2ccccc2)c2ccccc2C[C@]12N=C(c1ccc(OCCCO)cc1)O[C@@H]2c1ccccc1`, the composite z-score in [1] is 0.227; in experiment [2] it was 0.335; in [3] it was 0.0605; in experiment [4] it was -0.122; in [5], 1.15; in experiment [6], 0.333. In addition, the composite z-score in experiment [7] is 1.23; in [9] it was 0.734; in experiment [10], 0.0053; in experiment [11], 1.48; in experiment [15], 3.12; in [17], 0.225. The composite z-score in experiment [18] is 0.83; in experiment [19], 1.09; in experiment [20], -0.164. The z-score in experiment [8] was -0.253 (inactive); in [12], 2.51 (inactive); in experiment [13] it was 0.762 (inactive); in [14], 4.39 (inactive); in [16], 0.568 (inactive).

Consider `Cc1ccc(S[C@]2(C(=O)NC(C)C)CC(=O)N(C3CCCCC3)[C@@H]2c2ccc(CO)cc2I)cc1`, for which the composite z-score in [1] was -0.183; in experiment [2], 2.15; in experiment [3] it was -0.0257; in [4], 0.308; in experiment [5], 0.777; in experiment [6], 0.897. In addition, the composite z-score in [7] was 1.33; in experiment [9] it was 0.276; in [10], -0.399; in [11] it was 1.54; in experiment [15], 2.84; in experiment [17], -0.0977. The values for the composite z-score in [18], in experiment [19] and in experiment [20] were 0.7, 0.884 and 0.0203, respectively. The z-score in experiment [8] was -4.76 (inactive); in experiment [12], -1.15 (inactive); in experiment [13] it was 0.145 (inactive); in [14], 2.68 (inactive); in experiment [16], -0.317 (inactive).

Consider `COc1cc(CO)cc(I)c1O[C@H]1C=C(C(=O)NCCO)C[C@@H](NC2CCCCCC2)[C@@H]1O`, for which the composite z-score in [1] is -0.606; in [2], 0.174; in experiment [3] it was -0.0114; in experiment [4], 0.998; in experiment [5], 0.618; in experiment [6], -0.0274. In addition, the composite z-score in [7] was 0.716; in [9] it was -0.0564; in experiment [10], -0.0994; in experiment [11], 1.53; in [15] it was 1.86; in experiment [17], -0.166. For the same compound, the composite z-score was 1.22 in experiment [18], 1.01 in [19] and -0.0564 in experiment [20]. The z-score in experiment [8] was 0.999 (inactive); in [12], 0.543 (inactive); in [13] it was -8.18 (active); in experiment [14], -0.397 (inactive); in experiment [16], 1.37 (inactive).
